Screens deposited in PubChem by National Center for Advancing Translational Sciences (NCATS).
HP1b chromo inh: inhibitors of HP1-beta chromodomain binding to methylated histone tails. P83916. AlphaScreen HP1-beta / biotin-H3K9me3 peptide binding. Potency, µM (series often up to 114 µM), without a hit: top-dose activity change, negative = inhibition, actives largely listed as inhibitors. 390,000 tested, 0.56% active. AID 540317; further: nearly all actives have a fitted effect of over 70% in size
Target sequence (P83916 whole entry, looked up): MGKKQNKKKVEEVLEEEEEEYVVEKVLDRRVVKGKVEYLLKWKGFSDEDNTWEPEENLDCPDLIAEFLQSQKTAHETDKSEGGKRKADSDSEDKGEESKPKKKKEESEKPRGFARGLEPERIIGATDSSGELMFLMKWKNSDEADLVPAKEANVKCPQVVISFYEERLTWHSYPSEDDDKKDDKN
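AlphaScreen: HP1-beta (50 nM) preformed 30 min with biotin-H3(1-18)K9me3 peptide (50 nM) in PBS pH 7.4, 0.01% Tween-20. Compound added for 30 min at RT, then streptavidin donor/nickel chelate acceptor beads (10 ug/mL) for 30 min.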
JMJD2A Tudor: blocks the human JMJD2A Tudor domain; O75164; AlphaScreen JMJD2A-Tudor / H3K4me3 peptide binding; Potency, µM (highest dose often 114 µM), for the others: at the top dose activity change, negative = inhibition, actives largely listed as inhibitors; 390,000 tested, 4.4% active; AID 504339; further: on the % scale 0 is the no-effect control and ±100 the full control effect; nearly all actives have a fitted effect of over 50% in size
L3MBTL1 block: L3MBTL1 (human) inhibition. 230,000 tested, 0.66% active. AID 485360. Potency, µM (series often up to 57.1 µM), inactives show top-dose activity, negative = inhibition, most hits filed as inhibitors. AlphaScreen L3MBTL1–H3K9me1 peptide binding; further: on the % scale 0 is the no-effect control and ±100 the full control effect; nearly all actives have a fitted effect of over 60% in size
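Read-out is AlphaScreen signal from streptavidin donor and nickel chelate acceptor beads (10 ug/mL final each) bridging L3MBTL1 (50 nM) and biotinylated K9-monomethylated H3(1-15) peptide (75 nM), after 30 min compound exposure at room temperature.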
Sfp inh: Sfp phosphopantetheinyl transferase inhibition; Biochemical Sfp PPTase activity, qHTS; AID 1490; 310,000 tested, 3.5% active; Q9F4F7; Potency, µM, for inactives: largest response in the series, negative = inhibition, hits mostly inhibitors;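 further: the enzyme is Sfp with the accession as filed and its product quenches rhodamine fluorescence; 0% = enzyme reaction without inhibitor and -100% = no enzyme wells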
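Buffer: 50 mM Hepes-Na pH 7.6, 10 mM MgCl2, 0.01% Nonidet P-40, 0.01% BSA. Enzyme 15 nM, pre-exposed to compound 15 min; substrates then added and fluorescence change tracked over 30 min.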
BAZ2B block: blocks human BAZ2B. Q9UIF8. AlphaScreen BAZ2B-H3K14Ac peptide displacement. Potency, µM (highest dose often 114 µM), without a hit: at the highest dose activity change, negative = inhibition, actives largely listed as inhibitors. 360,000 tested, 4.4% active. AID 504333; further: on the % scale 0 is the no-effect control and ±100 the full control effect; nearly all actives have a fitted effect of over 60% in size
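Inhibition is scored as reduced AlphaScreen emission. The BAZ2B/b-H3(5-23)K14Ac complex (50 nM each) in PBS pH 7.4, 0.01% Tween-20 meets compound (up to 110 uM) for 30 min at RT before bead addition.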
G9a block: inhibitors of human histone lysine methyltransferase G9a; Q96KQ7; G9a H3K9 monomethylation, AlphaScreen, 2 h; Potency, µM (highest dose often 102 µM), for inactives: at the highest dose activity, negative = inhibition, hits mostly inhibitors; 350,000 tested, 8.8% active; further: on the % scale 0 is the no-effect control and ±100 the full control effect; nearly all actives have a fitted effect of over 75% in size
Target sequence (Q96KQ7 913-1193 limits assumed): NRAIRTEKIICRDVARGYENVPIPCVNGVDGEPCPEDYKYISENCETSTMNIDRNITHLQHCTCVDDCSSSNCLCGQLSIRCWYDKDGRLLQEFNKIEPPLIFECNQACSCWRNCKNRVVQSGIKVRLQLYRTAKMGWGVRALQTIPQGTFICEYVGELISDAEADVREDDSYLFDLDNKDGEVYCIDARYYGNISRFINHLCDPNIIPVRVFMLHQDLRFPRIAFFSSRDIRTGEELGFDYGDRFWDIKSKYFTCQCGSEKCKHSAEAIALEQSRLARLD
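AlphaScreen detection with an anti-monomethyl H3K9 antibody quantified product after a 2 h room-temperature reaction containing 500 nM biotinylated H3K9 peptide, 20 µM SAM and 20 nM enzyme, which had been preincubated 15 min with compound.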
Starred values were filed as active, the others as inactive; u = inconclusive; x = no result given; ! = a repeat was not active; [ ] = dose if it differs, or a comment. A selection: hits, their analogues and other compounds. The true share with any hit is near 12%. The call rests on the fitted dose curve; in most records, active means well fitted curve in the direction sought with a large enough effect; inconclusive means small, poorly fitted or top-dose-only effect, or another doubt; inactive means no such curve, though single readings can be large; an effect the other way counts as inactive or inconclusive. Potency means the concentration at half of the fitted maximal effect.

SMILES	HP1b chromo inh	JMJD2A Tudor	L3MBTL1 block	Sfp inh	BAZ2B block	G9a block
Cc1nc(SCC(=O)NC2CCS(=O)(=O)C2)c2c3c(sc2n1)CCCC3 (stereo unspecified)	20%	-11%	8%	x	4%	50µM*
C[C@@H]1NC(=O)[C@@H](C)COC(=O)[C@H](C)NC(=O)[C@@H](C)COC1=O	x	x	x	6%	x	x
Cc1[nH]ccc(=O)c1OCc1ccccc1	18%	-17%	-2%	2%	-1%	14%[59 µM]
CC1Cc2cc(S(=O)(=O)NCc3ccc(N(C)C)cc3)ccc2N1C(=O)C1CCC1 (stereo unspecified)	-21%	45µM*	x	x	35µM*	11µM*
COc1ccc2[nH]cc(CCNc3cc(-c4ccccc4Cl)ncn3)c2c1	x	x	x	u	x	3%[0.501 µM]
O=C(CCC1CCCN(C(=O)CC2=CCCCC2)C1)N1CCN(c2ccccn2)CC1 (stereo unspecified)	-17%	14µM*	-6%	-1%	-3%	14%
COc1ccc2nc(N3C(=O)C(O)=C(C(=O)c4ccco4)C3c3ccccc3OC)sc2c1 (stereo unspecified)	30%	-2%	x	17%	u	35µM*
Cc1ccccc1OCc1nc(-c2ccc(Br)o2)no1	57%	206%	x	-9%	u	79µM*
CCOc1ccc(S(=O)(=O)NCCC(=O)NC2CCC(C)CC2)cc1 (stereo unspecified)	18%[57 µM]	-3%	2%	x	x	x
COCCn1c(SCc2nc3ccccc3c(=O)[nH]2)nc2ccccc2c1=O	20%	-15%	-4%	8%	1%	5%
O=S(=O)(c1ccc(F)cc1)N1CCN(c2nc(-c3cccnc3)nc3ccccc23)CC1	17%	-26%	-6%	x	0%	u
CC(C)(O)C(=O)NNC(=S)Nc1cccc(C(F)(F)F)c1	29%	-13%	1%	8%	-7%	7.9µM*
CCc1ccc(NC(=O)CSc2nc3c(sc4ccccc43)c(=O)n2CCCOC(C)C)cc1	46%	-24%	x	x	0%	12%[59 µM]
Cc1ccccc1OCc1n[nH]c(=S)n1-c1cccc(Cl)c1	37%	-25%	-14%	7%	-28%	11µM*
CC1=NN(C(=O)c2ccccc2Cl)C(O)(c2ccccc2)C1 (stereo unspecified)	46%	-19%	-4%	9%	-22%	7%
COc1cc(NC(=O)COc2ccc(C)c(C)c2)ccc1NC(=O)c1ccco1	-5%	-6%	x	-26%	-23%	-51%
CC(=O)NC(c1ccc(C)cc1)c1cc(Cl)c2cccnc2c1O (stereo unspecified)	33%	-29%	13%	11%	0%	-1%[59 µM]
CCOc1ccc(C(=O)CN2CCN(S(=O)(=O)c3ccc(Br)cc3)CC2)cc1	62%	-7%	0%	2%	-36%	32µM*
Cc1cc(C)cc(-n2c3nc4ccccc4nc3c3c(=O)n(Cc4ccco4)cnc32)c1	23%	-25%	x	7.1µM*	50µM*	u
CCc1ccc(NC(=O)CN2C(=O)C(=O)c3ccccc32)cc1	15%	-16%	x	x	-11%	8%[59 µM]
O=C(NCCc1ccc(F)cc1)C(=O)Nc1cc2c3c(c1)CC(=O)N3CCC2	21%	-3%	-5%	x	-21%	-23%
COc1ccc(C2CC(C)(c3ccc(OC)cc3)Nc3ccccc3N2)cc1 (stereo unspecified)	u	u	-16%	22%	22µM*	x
CCCOc1ccc(/C=C/C(=O)NCc2ccccc2)cc1	29%	-13%	2%	5%	-16%	11%
CC(C)Oc1ccc(NC(=O)Oc2ccccc2)cc1	-4%	-14%	-1%	5%	-17%	0%[59 µM]
Cc1ccccc1-n1c(=O)c2ccccc2n2cnnc12	32%	7%	x	25%	10%	8%[59 µM]
SMILES	HP1b chromo inh	JMJD2A Tudor	L3MBTL1 block	Sfp inh	BAZ2B block	G9a block
N#CC(=C1C=CC(=NO)C(Cl)=C1)c1ccc(Cl)cc1	u	20µM*	x	x	x	x
O=C(N/N=C/c1cc(Br)c(Br)o1)c1ccc2c(c1)OCCO2	u	40µM*	u	4.5µM*	45µM*	x
Cc1nc(SCC(=O)N2c3ccccc3NC(=O)CC2C)c2c(C)c(C)sc2n1 (stereo unspecified)	33%	-13%	-1%	x	5%	45µM*
O=C1C(SCCO)=C(SCCO)C(=O)c2ccccc21	u	8.9µM*	u	0.28µM*!	u	1.3µM*!
NC(=O)c1ccccc1NC(=O)CCCN1C(=O)CCC1=O	19%	11%	-2%	6%	8%	45µM*
Cc1scc2c1N(C(=O)CN1CCN(C)CC1)c1ccccc1NC2=O	12%	-12%	u	16%	u	35µM*!
COc1ccc(OC)c(NC(=O)/C=C/c2ccc(S(=O)(=O)N3CCOCC3)cc2)c1	2%	-34%	-8%	x	-26%	50µM*
CCOc1ccc(NC(=O)CSc2oc(-c3ccc(C)cc3)nc2S(=O)(=O)c2ccc(C)cc2)cc1	23%	-31%	x	x	u	9%[59 µM]
C1CCc2c(nnc3c2-c2nonc2CC3)C1	23%	-3%	u	-4%	6%	32µM*
CCC(c1c(C)[nH]oc1=O)c1c(C)[nH]oc1=O	-4%	25µM*	-2%	-18%	-97%	u
COc1ccc(S(=O)(=O)Oc2ccccc2C(=S)N2CCOCC2)cc1	x	x	x	-19%	-18%	25µM*
COc1ccccc1CN(C)C(=O)COC(=O)c1cc(C)oc1C	13%	-14%	-5%	x	-3%	45µM*
CC1CCN(CCCCOc2ccc(Br)cc2)CC1	-46%	5µM*	3%	-18%	-36%	u
CCCCCc1cc(=O)oc2c(C(CCN3CCCC(C)C3)c3cc(OC)c(OC)c(OC)c3)c(OC)cc(OC)c12 (stereo unspecified)	6%	u	x	0%	-30%	u
CCN(CCNC(=O)C1CCN(c2nnc(-n3cccc3)s2)CC1)c1ccccc1	11%	-30%	-6%	11%	-33%	16µM*
CCOCc1c(C(=O)Nc2ccc(OC)nc2)oc2ccccc12	-3%	-14%	x	4%	1%	-6%
O=C(O)c1ccc(NC(CSCc2ccccc2F)C(=O)O)c([N+](=O)[O-])c1 (stereo unspecified)	1%	32µM*	1%	-3%	-14%	u
CCC(=O)Nc1cc(C)c(O)c(-c2nc3ncccc3o2)c1	9%	-13%	x	x	5%	-8%[59 µM]
Cc1ccc2c(c1)c1c(n2CC(O)CN2CCCCCC2)CCCC1 (stereo unspecified)	u	u	x	-2%	35µM*	u
Cc1ccc(C(=O)Nc2c(C)nc3ccccn3c2=O)cc1	11%[57 µM]	-6%	x	x	0%	11%[59 µM]
